According to PubChem BioAssay (EPA / NIEHS):
The source made the active and inactive calls. How the source made its calls: active means hit-call score of the fitted dose curve at least 0.9, where 1 is the maximum; inactive means score below 0.9.

Experiment: CCTE_Shafer_MEA_acute_spike_number: CCTE's Neural Acute Assay for Total Number of Spikes, Shafer Lab (AID 2284008);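 on AC50: curve fitted for decrease in spike count so AC50 reflects inhibitors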
Experimental: CCTE_Shafer_MEA_acute assay is conducted using Axion Biosystems 48 well microelectrode array (MEA) plates and Maestro recording system. Each well of the MEA plate contains a grid of 16 microelectrodes embedded in the culture surface. Electrically active cells, such as neurons, can be cultured over the electrodes, and electrical activity in these cells can be recorded extracellularly. The spontaneous firing of neurons is captured from each electrode on a microsecond timescale providing both temporally and spatially precise data. […] The CCTE_Shafer_MEA_acute assay uses primary cultures of rat cortical neurons. As these cultures mature over time, neural networks develop functional activity and form cohesive networks in which electrical activity can be highly coordinated. Baseline 40-minute recordings are made on days post-plating 13 or 15, followed by a secondary 40-minute recording after chemical exposure.CCTE_Shafer_MEA_acute_spike_number is a component of the CCTE_Shafer_MEA_acute assay. It measures the total number of spikes (action potential firings) in a 40-minute recording in a microelectrode array (MEA) using Axion Biosystems Maestro 768 channel amplifier with the AxIS adaptive spike detector. The recordings before and after chemical treatment are used to calculate a percent change in the spike number in each well. Data from the assay component CCTE_Shafer_MEA_acute_spike_number was analyzed into 1 assay endpoint. This assay endpoint, CCTE_Shafer_MEA_acute_spike_number, was analyzed in the negative analysis fitting direction relative to DMSO as the negative control and baseline of activity. Using a type of functional reporter, gain or loss-of-signal activity can be used to understand electrical activity.
Spontaneous activity in the cortical cultures was recorded using an Axion Biosystems Maestro 768 channel amplifier and Axion Integrated Studios (AxIS) v1.8 (or later) software. The amplifier recorded from all channels simultaneously (gain = 1200 x; sampling rate = 12.5 kHz/channel): raw signals were filtered with a Butterworth band-pass filter (300-5000 Hz), which filters out slower local field potentials leaving only fast potentials, i.e., "spikes", arising from extracellular currents associated with action potentials (Pine 2006; Wheeler and Nam 2011). On-line spike detection of filtered signals was conducted with the AxIS adaptive spike detector, using a threshold of 8x the root mean squared (rms) noise on each channel. Any electrodes with rms noise levels greater than 5 uV were grounded (e.g., no data were recorded). Once grounded, an electrode was grounded for the duration of the experiment. All recordings were conducted at 37 C. Wells were deemed usable if on the day of the exposure >/= 10 electrodes were active (defined as >/= 5 spikes/min). On DIV 13 or 15, a minimum of three wells from one cortical culture preparation were treated with each compound (0.03-40 uM). Prior to recording baseline activity, each mwMEA plate was placed in the Maestro at 37 C and allowed to sit for 20 min while firing rates stabilized. Baseline activity (40 min) was recorded before the addition of each compound. An additional 40 min of spontaneous activity was recorded in the presence of each compound. Changes in network parameters relative to baseline were assessed following compound treatment.
With `CO[C@H]1/C=C/O[C@@]2(C)Oc3c(C)c(O)c4c(O)c(c(/C=N/N5CCN(C)CC5)c(O)c4c3C2=O)NC(=O)/C(C)=C\C=C\[C@H](C)[C@H](O)[C@@H](C)[C@@H](O)[C@@H](C)[C@H](OC(C)=O)[C@@H]1C` the outcome was “inactive”.
With `CN(C)C(=O)C1(N2CCCCC2)CCN(CC[C@@]2(c3ccc(Cl)c(Cl)c3)CN(C(=O)c3ccccc3)CCO2)CC1` the AC50 was 3.26 µM (active).
With `Clc1ccccc1C(c1ccccc1)(c1ccccc1)n1ccnc1` the AC50 was 5.01 µM (active).
For `Cc1cc2c(cc1C(F)(F)F)N(C(=O)Nc1ccc(Oc3cccnc3C)nc1)CC2`, the outcome was “inactive”.
With `CCN(CC)C(=O)c1cc(S(=O)(=O)Cc2ccccc2)c(N2CCC(c3ccccc3)CC2)cc1N(CC)CCN(C)C` the AC50 was 3.04 µM (active).
In the case of `CN1C(=O)CC[C@H]1c1cccnc1`, the outcome is reported as “inactive”.
With `CCCCCCCCCCCCO` the outcome was “inactive”.
In the case of `CN(C)c1ccc(C(=C2C=CC(=[N+](C)C)C=C2)c2ccc(N(C)C)cc2)cc1`, the AC50 is reported as 0.416 µM (active).
For `OC12N=C(c3ccccc3)SC1Cc1cc(Cl)ccc12` (stereo unspecified), the AC50 was 6.83 µM (active).
With `COc1cccc([C@H](O)C2CCN(CCc3ccc(F)cc3)CC2)c1OC` the AC50 was 2.87 µM (active).
In the case of `c1ccc2n[nH]nc2c1`, the outcome is reported as “inactive”.
For `O=C(O)c1ccccc1-n1cc(C(=O)O)c(=O)c2cc(Nc3c(F)cc(F)cc3Cl)c(Cl)cc21`, the outcome was “inactive”.
For `CC(O)CC(C)(C)O` (stereo unspecified), the outcome was “inactive”.
In the case of `CCCCOC(=O)c1ccc(O)cc1`, the outcome is reported as “inactive”.
With `CN(C[C@@H](CC[N+]12CCC(C3CCCCC3)(CC1)CC2)c1ccc(Cl)c(Cl)c1)C(=O)c1cc(C(F)(F)F)cc(C(F)(F)F)c1` the AC50 was 0.273 µM (active).
In the case of `CCN(Cc1cccc(S(=O)(=O)O)c1)c1ccc(C(=C2C=CC(=[N+](CC)Cc3cccc(S(=O)(=O)O)c3)C=C2)c2ccccc2S(=O)(=O)[O-])cc1`, the outcome is reported as “inactive”.
With `NC(=O)c1nc(-c2cccc(-c3cc(F)ccc3OCC(F)(F)C(F)(F)F)c2)n[nH]1` the AC50 was 0.648 µM (active).
For `C[C@]12CC[C@@H]3c4ccc(O)cc4CC[C@H]3[C@@H]1CC[C@H]2O`, the outcome was “inactive”.
For `COc1cc(C(=O)NC2CCN(C)CC2)ccc1Nc1ncc2c(n1)N(C1CCCC1)CC(F)(F)C(=O)N2C`, the AC50 was 7.05 µM (active).
For `Cc1c2ccccc2c(C)c2c1ccc1ccccc12`, the AC50 was 20 µM (active).
For `CC[C@@H]1C[C@H](N(Cc2cc(C(F)(F)F)cc(C(F)(F)F)c2)C(C)=O)c2cc(C(F)(F)F)ccc2N1C(=O)OC(C)C`, the outcome was “inactive”.
In the case of `CCCCCCCCOC(=O)c1cc(O)c(O)c(O)c1`, the AC50 is reported as 4.46 µM (active).
For `CC(=O)N1CCN(c2ccc(OC[C@H]3CO[C@](Cn4ccnc4)(c4ccc(Cl)cc4Cl)O3)cc2)CC1`, the outcome was “inactive”.
With `O=c1[nH]sc2ccccc12` the AC50 was 0.0259 µM (active).
For `CC/C(=C(/CC)c1ccc(O)cc1)c1ccc(O)cc1`, the AC50 was 8.49 µM (active).
With `CC(C)(c1cc(Br)c(O)c(Br)c1)c1cc(Br)c(O)c(Br)c1` the outcome was “inactive”.
With `NCc1cccc(C2CCN(C(=O)c3ccc(C#Cc4ccccc4F)o3)CC2)c1` the AC50 was 9.02 µM (active).
For `Cc1cn([C@H]2C[C@H](N=[N+]=[N-])[C@@H](CO)O2)c(=O)[nH]c1=O`, the outcome was “inactive”.
In the case of `CC1=CC(=O)/C(=C(/C)O)C(=O)O1`, the outcome is reported as “inactive”.
For `CC(C)(C)c1cc(/C=C2\SC(N)=NC2=O)cc(C(C)(C)C)c1O`, the AC50 was 14.7 µM (active).
For `O=C1O[C@H]([C@@H](O)CO)C(O)=C1O`, the outcome was “inactive”.
